An excerpt weighted towards active compounds, which were near 6.2% of everything screened.
FMDV inh = antivirals against foot and mouth disease virus. FMDV antiviral cell-based qHTS. Potency, µM (highest dose often 57.9 µM), hits mostly inhibitors. 1.2% of 410,000 active; calls by dose curve; tested in HEK293T cells; also: read-out not given here; nearly all actives have a fitted effect of over 45% in size
HCMV antiviral = blocks human cytomegalovirus replication; HFF cells, HCMV-luciferase reporter, 72 h; active compounds read low; activity change, negative = inhibition, % at 57.5 µM; 4.5% of 410,000 active; AID 1259415; in the data active = activity change below about -60%; inconclusive = no clear call, values can overlap the other calls; inactive = above about -39%
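Human foreskin fibroblasts infected with luciferase-reporter HCMV at MOI 1 PFU/cell, compounds at two doses. Luciferase measured 72 h post infection; normalized to buffer-only basal and Salinomycin (10uM) controls.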
MARV entry inh = Marburg virus entry inhibition. Marburg virus pseudotyped entry inhibition, cell reporter. Potency, µM (highest dose often 37.8 µM), hits mostly inhibitors. 1.8% of 300,000 active. AID 540276; calls by dose curve; tested in HEK293 cells
LASV entry inh = inhibitors of Lassa virus binding or cell entry; 1.2% of 300,000 active; AID 540256; Lassa virus pseudotype entry inhibition, cell reporter; Potency, µM (top dose mostly 37.9 µM), actives largely listed as inhibitors; calls by dose curve; tested in HEK293 cells; also: nearly all actives have a fitted effect of over 50% in size
Each line names hits and unclear results; the compound was inactive in the other large screens.

COc1ccc(-c2cnnn2-c2ccc(NC(=O)c3ccc(S(=O)(=O)N4CCCCC4)cc3)cc2)cc1	LASV entry inh 7.08µM
Cc1ccc(C)c(NC(=O)COC(=O)c2c(-c3ccccc3)noc2C)c1	none (no result: MARV entry inh, LASV entry inh)
CC1(C(=O)NCc2ccccc2)Cc2c(-c3ccc4c(c3)OCO4)ccnc2O1 (stereo not drawn)	HCMV antiviral -80.5 (no result: MARV entry inh, LASV entry inh)
CCOC(=O)C1=C(CN2CCN(c3ccc(OC)cc3)CC2)NC(=O)NC1c1ccc(Cl)cc1 (stereo not drawn)	HCMV antiviral inconclusive, MARV entry inh inconclusive, LASV entry inh inconclusive
CC(=O)Nc1ccc(C(=O)CSc2nnc3scc(-c4ccccc4)n23)cc1	none
Cc1ccc(S(=O)(=O)N/N=C\c2cccnc2)cc1	none (no result: FMDV inh)
COc1cccc(Oc2cn[nH]c2-c2ccc(O)cc2O)c1	MARV entry inh inconclusive (no result: FMDV inh)
Cc1nn(Cc2ccc(C(=O)NC(C)(C)C)o2)c(C)c1Br	FMDV inh inconclusive, HCMV antiviral -80, MARV entry inh inconclusive
Cc1ccccc1NC(=O)CN1C(=O)NC2(CCc3ccccc32)C1=O (stereo not drawn)	none (no result: MARV entry inh, LASV entry inh)
COCCNC(=O)C1(C)CCCN(Cc2c(C)nn(-c3ccccc3)c2C)C1 (stereo not drawn)	none (no result: MARV entry inh, LASV entry inh)
C/C=C/Cn1c(SCc2ccccc2)nc2c1c(=O)[nH]c(=O)n2C	FMDV inh inconclusive, MARV entry inh inconclusive, LASV entry inh 13µM
CCOC(=O)Cc1cc(=O)[nH]c(/N=C(/NC(=O)c2ccccc2)Nc2ccccc2C(F)(F)F)n1	none
CCC1CN(CCNC(=O)C2CCCCN2C)Cc2cc(OC)ccc2O1 (stereo not drawn)	none (no result: HCMV antiviral, MARV entry inh, LASV entry inh)
COc1cc(-c2cnc3c(NC=O)cc(-c4ccc(C)cc4)cn23)cc(OC)c1OC	HCMV antiviral -76 (no result: MARV entry inh, LASV entry inh)
Cc1ccc(C[n+]2cc(-c3ccc(Cl)cc3)n3c2CCC3)cc1	HCMV antiviral -61, MARV entry inh inconclusive, LASV entry inh inconclusive
CN(C)c1ccc(N=Nc2nc3ccccc3n2C)cc1	FMDV inh 4µM, HCMV antiviral inconclusive (no result: MARV entry inh, LASV entry inh)
CCOC(=O)[C@]12Cc3cc(Cl)ccc3[C@H]1N(C1CCCCC1)C(=O)c1ccccc12	FMDV inh 4.5µM (no result: HCMV antiviral, MARV entry inh, LASV entry inh)
NC(=S)N/N=C\c1c(OCc2ccccc2Cl)ccc2ccccc12	FMDV inh inconclusive, HCMV antiviral -97, MARV entry inh inconclusive, LASV entry inh inconclusive
C/C(CC(=O)Nc1ccc(F)cc1)=N\NC(=O)Cc1csc(N)n1	MARV entry inh inconclusive
CCOc1ccc(NC(=O)CSC2=Nc3ccccc3C3=NC(CCC(=O)NCc4cccs4)C(=O)N23)cc1 (stereo not drawn)	none (no result: MARV entry inh)
CC(C)C(c1nnnn1Cc1ccco1)N1CCN(C2CCCC2)CC1 (stereo not drawn)	none
CC(C)C[C@H]1CNC(=S)N1C[C@H]1CCCN1C[C@H](Cc1ccccc1)N1C[C@H](Cc2ccc(O)cc2)N(CC2CCCCCC2)C1=S	HCMV antiviral -83.9 (no result: MARV entry inh, LASV entry inh)
COc1cc2c(OC(C)=O)c3c(c(-c4ccc5c(c4)OCO5)c2cc1OC)C(=O)OC3	HCMV antiviral -93 (no result: MARV entry inh, LASV entry inh)
Cc1ccc(S(=O)(=O)CC(O)COc2ccc(C#N)cc2)cc1 (stereo not drawn)	HCMV antiviral -69.5
O=C(COc1ccccc1)NCC(=O)N/N=C/c1cc(Br)ccc1OCc1ccccc1	MARV entry inh 8.91µM, LASV entry inh inconclusive
Cc1ccc(-c2nc(C(=O)NCC3CCCO3)cc3c2[nH]c2ccccc23)cc1 (stereo not drawn)	FMDV inh inconclusive, HCMV antiviral -95 (no result: MARV entry inh, LASV entry inh)
COc1ccc(C(=O)NCC(c2ccc(N(C)C)cc2)N2CCCC2)cc1 (stereo not drawn)	none (no result: MARV entry inh)
O=C(Nc1ccc(N2CCCCC2)c(Cl)c1)c1ccc(N2CCOCC2)c([N+](=O)[O-])c1	HCMV antiviral -80.4, MARV entry inh inconclusive, LASV entry inh inconclusive (no result: FMDV inh)
CN(C(=O)COC(=O)CN1C(=O)c2cccc([N+](=O)[O-])c2C1=O)c1ccccc1	none (no result: MARV entry inh, LASV entry inh)
O=c1c2ccccc2nnn1Cc1ccccc1Cl	none
O=C(COC(=O)c1c(Cl)ccc(Cl)c1Cl)NC(=O)NCc1ccccc1	HCMV antiviral inconclusive, MARV entry inh inconclusive, LASV entry inh inconclusive
COc1ccc(-n2cc(-c3ccc4c(c3)OCO4)n(CC(=O)Nc3cccc(C)c3C)c2=O)c(OC)c1	FMDV inh inconclusive, HCMV antiviral -86.0, MARV entry inh inconclusive, LASV entry inh inconclusive
CCCCOc1cccc(C(=O)Nc2ccc3oc(-c4cccnc4)nc3c2)c1	FMDV inh 16µM (no result: MARV entry inh)
CCCNS(=O)(=O)c1ccc(CCC(=O)N2CCN(c3ccc(OC)cc3)CC2)cc1	HCMV antiviral inconclusive (no result: FMDV inh)
COc1ccc(Cn2c(O)cc(=O)[nH]c2=O)cc1	HCMV antiviral -87.8
CC(C)(C)C1C/C(=C/c2ccccn2)C(=O)/C(=C/c2ccccn2)C1 (stereo not drawn)	FMDV inh 3.55µM (no result: HCMV antiviral, MARV entry inh, LASV entry inh)
Cc1cc2c(cc1C)CSC(c1ccc3ccccc3c1O)SC2	MARV entry inh 3.7µM, LASV entry inh inconclusive
CCCCC(=O)Nc1ccc(C)c(S(=O)(=O)N2CCCCCC2)c1	FMDV inh inconclusive, MARV entry inh inconclusive, LASV entry inh inconclusive
COc1ccccc1NC(=O)CSc1nccn1Cc1ccc(F)cc1	FMDV inh inconclusive

Source: PubChem BioAssay (National Center for Advancing Translational Sciences (NCATS))
